# Screening data deposited in PubChem BioAssay by several laboratories.
# Shown are actives, neighbours in structure and some others; about 4.9% of the full set was active somewhere.
# HSF-1 act: HSF-1 activators, primary screen, NIH3T3-HGL cells, MG132 stress, luminescence, single point | 1.7% of 300,000 active | NIH3T3-HGL HSF-1 luciferase reporter, 8 h; 100% = twice DMSO control signal | AID 504408, 2011 | activation, % at 9 µM;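 active = mean replicate activation of at least 50% with a set share of replicates each reaching 50%; inconclusive = only one of those two conditions met; inactive = mean below 50% and too few replicates reaching it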;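 also: 0% = median of the neutral control wells and 100% = twice that signal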
# Platelet DG rel: inhibitors of platelet dense granule secretion, primary screen, cell-based, MLPCN, human platelets; inhibition, %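 (compounds screened at 7.5 µM in platelet-rich plasma)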; 0.22% of 300,000 active; AID 1663, 2009; human platelet-rich plasma, SFLLRN dense granule ATP release, luminescence;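 active = mean replicate score, as percent of positive control, at or above 50; inconclusive = mean below 50 but at least one replicate at or above 50; inactive = mean and every replicate below 50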
# HSP90 refold inh: HSP90 inhibitors, primary screen, cell lysate, luminescence; Heat shock protein HSP 90 (rabbit reticulocyte lysate; luciferase refolding); Rabbit reticulocyte lysate, luciferase refolding luminescence, 3 h; inhibition, % at 5.6 µM; 0.91% of 290,000 active; AID 1789, 2009;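 active = inhibition above the screen-wide mean plus 3 SD, computed separately per campaign, cut at about 16% in these data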;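 also: 0% = DMSO wells and 100% = 60 µM geldanamycin wells; inhibitors lower the luminescence because luciferase stays unfolded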
# MPTP block: mitochondrial permeability transition pore inhibitors, primary screen, biochemical, isolated mouse mitochondria, absorbance. Ca2+ swelling absorbance, 30 min. inhibition, % at 10 µM. 1.4% of 360,000 active;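 active = inhibition of 50% or more, scaled per plate between neutral and stimulator controls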;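 also: 0% = DMSO wells given calcium and 100% = 1 mM EGTA wells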
# HSF1 inh: HSF1 inhibitors in luciferase reporter cells, primary screen, cell-based, NIH3T3, luminescence. 0.77% of 300,000 active. NIH3T3-HGL HSE-luciferase, MG132-induced, luminescence 8 h; active compounds read low. activity change, negative = inhibition, % at 7.5 µM (by protocol);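 active = more than half of replicate wells show activity change below -50%, luminescence cut by over half; inconclusive = some wells, but at most half, below -50%; inactive = no replicate well below -50%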;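 also: luciferase reports HSF-1 transcriptional activity via heat shock element; 0% = median of DMSO wells and -100% = zero luminescence signal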
# dFosB activator: activators of delta FosB homodimer, primary screen, biochemical, fluorescence polarization, TAMRA-CDK5 oligo, single point | Protein FosB (Mus musculus), P13346 | purified delta FosB; percent of positive-control signal above neutral wells | activation, % at 25 µM | 0.99% of 340,000 active;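 active = mean activation above about 17%, with every replicate also reaching it, limit read from the data, passing the limit was not always enough; inconclusive = only one of the two conditions met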
# Target sequence (P13346 whole entry, looked up): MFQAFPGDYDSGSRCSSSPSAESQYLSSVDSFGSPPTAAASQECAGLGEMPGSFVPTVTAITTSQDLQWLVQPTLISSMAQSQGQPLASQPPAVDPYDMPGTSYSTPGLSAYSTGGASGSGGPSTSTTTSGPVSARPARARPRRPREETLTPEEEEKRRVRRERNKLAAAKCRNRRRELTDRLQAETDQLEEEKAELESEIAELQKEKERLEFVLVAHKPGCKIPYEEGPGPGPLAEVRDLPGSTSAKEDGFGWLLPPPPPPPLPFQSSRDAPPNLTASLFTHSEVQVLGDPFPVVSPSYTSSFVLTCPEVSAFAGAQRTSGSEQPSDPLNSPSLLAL
# Rh123 counter: fluorescence retest of MPTP screen hits in isolated mitochondria, single concentration. shares compounds with MPTP block. membrane potential, Rhodamine 123 fluorescence. inhibition, % at 10 µM. 78% of 5,000 active. AID 624504, 2012; in the data active = inhibition above about 22%;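 also: 0% = DMSO vehicle and 100% = positive control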
# Numbers without * were called inactive; ? = inconclusive; . = no result shown.
SMILES,HSF-1 act,Platelet DG rel,HSP90 refold inh,MPTP block,HSF1 inh,dFosB activator,Rh123 counter
CN(CC(=O)Nc1ccc(Cl)c(Cl)c1)C(=O)C12CC3CC(CC(C3)C1)C2,32.6,3.8,3.5,64.2*,9.8,-10.9,82.5*
O=C(c1cc(COc2ccc(F)cc2Cl)on1)N1CCC(OCc2cccnc2)CC1,3.3,9.3,2.7,67.7*,2.7,-9.4,22.6*
CCCC(=O)c1ccc(N2CCN(C(=O)c3ccccc3Br)CC2)c(F)c1,-26.8,3.0,0.8,79.7*,-11.2,-5.8,65.6*
CC(C)NC(=S)N/N=C/c1cc(Br)ccc1O,10.4,9.4,-0.2,92.6*,8.2,-4.3,61.3*
CC(C)C[C@@H](COCc1ccc(C(F)(F)F)cc1)N1CCN(C(=O)c2ccc(C(F)(F)F)cc2)CCC1=O,.,.,.,-1.0,.,.,.
Cc1ccc2nc(NC(=O)C3CCN(S(=O)(=O)c4cc([N+](=O)[O-])ccc4Cl)CC3)sc2c1,10.5,7.3,-1.7,96.8*,-1.1,-4.9,68.6*
O=C(NC(NC(=S)Nc1ccccc1)C(Cl)(Cl)Cl)c1cccc(Cl)c1 (stereo unspecified),7.5,-0.3,3.6,96.2*,3.0,5.4,77.3*
CN(NC(=O)c1ccccc1F)c1ncccc1[N+](=O)[O-],0.1,-1.3,0.5,1.3,-5.3,2.6,.
CCCC(=O)N1CCCC1(C)C(=O)Nc1ccc2cn[nH]c2c1 (stereo unspecified),.,.,.,-0.7,.,.,.
C/C(=N\NC(=O)c1csc(C)c1C)c1ccc(C)s1,-14.0,18.7,-3.9,0.3,2.6,2.3,.
COc1ccc(C(C(=O)NC2CCCC2)N(CC2CCCO2)C(=O)Cn2nnc(-c3ccc(C)o3)n2)cc1 (stereo unspecified),4.6,4.5,0.8,0.5,-3.1,-8.1,.
O=[N+]([O-])c1cc(C(F)(F)F)ccc1NCCCCNS(=O)(=O)c1ccc2ccccc2c1,3.2,9.4,-0.3,90.8*,8.6,5.8,78.7*
CCOC(=O)c1ccc(NC(=O)CCc2nc(-c3ccc(C)cc3)no2)cc1,7.4,-3.6,-1.4,85.4*,-4.0,-15.8,85.5*
COc1ccc(NC(=O)C(=O)NCCC2CCCCN2S(=O)(=O)c2ccccc2)cc1 (stereo unspecified),-18.0,-14.1,.,-0.2,-10.9,12.0,.
O=C1COc2ccc(S(=O)(=O)Nc3cccc(Cl)c3)cc2N1,-2.2,1.9,-3.8,2.3,-2.0,-17.0,.
OC(CCCC(O)c1ccccc1)c1ccccc1 (stereo unspecified),.,.,.,-1.3,.,-1.5,.
OC(COCC(F)(F)C(F)(F)C(F)(F)C(F)F)Cn1c2ccc(Cl)cc2c2cc(Cl)ccc21 (stereo unspecified),2.8,3.7,2.2,80.4*,4.8,-1.1,52.2*
COc1cc(C(=O)NCC(=O)NCC2COc3ccccc3O2)cc(OC)c1OC (stereo unspecified),-3.9,13.0,.,-1.0,-1.5,-7.3,.
O=C(NCc1cccs1)C1C(=O)Nc2ccccc2C(=O)N1Cc1ccccc1 (stereo unspecified),.,.,.,-1.3,.,.,.
O=C1Nc2ccccc2-n2nnnc2C1N1CCN(c2ccc(F)cc2)CC1 (stereo unspecified),.,.,.,1.7,.,.,.
O=C(Nc1cccc(Cl)c1)Nc1cccc(Cl)c1,-1.6,0.3,3.6,102.5*,9.8,-1.9,88.1*
COC(=O)CSc1nc2ccc(N)cc2s1,3.1,3.4,2.9,0.6,-0.3,0.9,.
O=C(Nc1cccc(Cl)c1)OCCOCCOC(=O)Nc1cccc(Cl)c1,.,.,.,0.9,.,-9.1,.
O=C(Cn1cnc2ccccc21)Nc1ccc(SC(F)F)cc1,-1.3,1.1,2.5,93.2*,-0.8,-1.7,86.6*
Brc1ccc(N/N=C(/N=Nc2nn[nH]n2)c2ccccc2)cc1,.,6.3,-22.8,85.0*,.,-13.4,29.9*
O=C(Nc1cccc(Cl)c1)Nc1ccnc(-c2cccnc2)n1,9.0,-1.3,0.9,76.7*,0.9,12.3,87.4*
